Here are results for 38 molecules from PubChem BioAssay AID720565 (National Center for Advancing Translational Sciences (NCATS), 2013).

SMILES strings stand for the structures. Inconclusive results are not listed. Activity calls are given as the source filed them. The call rests on the fitted dose curve; in most records, active means well fitted activation curve with a large enough effect; inconclusive means small, poorly fitted or top-dose-only effect; inactive means no such curve, though single readings can be large or run the other way.
Potency means the concentration at half of the fitted maximal effect.

This assay in a line: qHTS for small molecules that induce genotoxicity in ELG1 expressing cells: Confirmatory Assay for Cherry-picked Compounds. Further: nearly all actives have a fitted effect of over 35% in size. On activation: % of control where 0% means no effect. To be noted: ELG1-luciferase reporter cells, luminescence, 16 h; series mostly up to 46.1 µM; activation: at the top concentration. The method, boiled down: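 Cells carrying the ELG1-luciferase reporter were exposed to compound for 16 hr at 37 C, 5% CO2, at 2,000 cells per well. Rise in luciferase activity, read with ONE-Glo after 30 min at room temperature, indicates genotoxic stress.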
As for `COc1ccc(/C=C/C(=O)O/N=C(\N)c2ccccn2)cc1OC`, the Potency is 14.1 µM (active). The same measure, in the same setting: for `CN(C)c1ccc(/C=C2\CCc3ccccc32)cc1` the value was 1.58 µM (active). Take `Nc1ccc2cccnc2c1`: the Potency was 1.77 µM (active). On the same count and under the same terms, for `O=c1c2ccccc2oc2c1ccc1ccccc12` the value was 15.8 µM (active). On the same count and under the same terms, for `CCN(CC)S(=O)(=O)c1ccc(N2CCOCC2)c(NC(=O)c2[nH]c(C)c(C(C)=O)c2C)c1` the value was 12.5 µM (active). `CNC(=O)c1cc(-c2cccs2)on1`: the “activation” value is 11.9% (inactive). For `CCOC(=O)c1cc(-c2cc(OC)c(OC)c(OC)c2)nc2c1c(=O)[nH]c(=O)n2Cc1ccccc1`, the Potency was 25 µM (active). Same read-out and setting: for `Cn1cccc1C(=O)OCC(=O)c1c[nH]c2ccccc12` the value was 5.6 µM (active). Regarding `CC(=O)N1CCc2cc(Br)cc(S(=O)(=O)CCC(=O)Nc3c(C)n(C)n(-c4ccccc4)c3=O)c21`, the “activation” value is -3.98% (inactive). As for `Cn1cccc1C(=O)OCC(=O)Nc1sccc1C#N`, the Potency was 15.8 µM (active).

As to `ICC[n+]1csc2ccccc21`, the Potency was 14.1 µM (active).

Consider `Cc1ccc(NC(=O)c2ccc(OC(=O)c3cc4ccccc4o3)cc2)cc1`, for which the Potency is 8.89 µM (active).

As for `COc1cccc(NC(=O)COC(=O)c2sccc2C)c1`, the Potency is 11.2 µM (active). For `COc1cccc2oc(-c3ccccc3)cc(=O)c12`, the Potency is 4.45 µM (active). Still for that read-out and setting: for `Oc1cc2cc(-c3csc(-c4ccc(F)cc4)n3)cc3c2n1CCC3` the value was 6.28 µM (active); for `O=c1c(-c2ccc(F)cc2)coc2c3c(ccc12)OCCO3`, 4.45 µM (active). Still for that read-out and setting: for `COc1cc(/C=C(\C#N)C(=O)Nc2cccc(C(=O)O)c2)ccc1OCc1ccc(F)cc1` the value was 28.1 µM (active).

As for `Cc1cc2cc3c(cc2nc1SCC(=O)N1CCOCC1)OCO3`, the “activation” value is -9.39% (inactive). For the molecule `CCCC(=O)Oc1ccc2[nH]c(C(=O)c3cc4ccccc4[nH]3)cc2c1`, the Potency is 6.28 µM (active). The same measure, in the same setting: for `CCOC(=O)c1cc(-c2ccc([N+](=O)[O-])cc2)nc2c1c(=O)[nH]c(=O)n2Cc1ccccc1` the value was 11.2 µM (active).

`Fc1ccccc1-c1nc(-c2ccc(-c3nn[nH]n3)cc2)no1`: the Potency is 7.91 µM (active). On the same count and under the same terms, for `Cc1ccc(OCC(=O)Nc2ccc(-c3nc4ncccc4o3)cc2)cc1` the value was 28.1 µM (active); for `Cc1ccc2c(c1)sc1nc(=O)n(-c3ccccc3)c(=O)n12`, 3.54 µM (active). `O=C(Nc1ccccn1)c1sc2ccc([N+](=O)[O-])cc2c1Cl`: the Potency was 4.99 µM (active). Turning to `COc1ccc(C2CC(c3c(O)cc(C)oc3=O)=NCCS2)c(OC)c1` (stereo not drawn), the Potency is 11.2 µM (active). Still for that read-out and setting: for `CNc1ccc(/C=C2\C=Cc3ccccc32)cc1` the value was 0.792 µM (active).

For the molecule `Cc1ccc(C(=O)NN=CC(=O)c2ccccc2)c(C)c1`, the Potency is 6.28 µM (active). With `O=C(Nc1cc(Cl)ccc1Cl)c1ccc(OC(=O)c2ccco2)cc1`, the “activation” value was -16.4% (inactive). With `Cc1cc(C)c(C#N)c(SCC(=O)Nc2cc(C)on2)n1`, the Potency was 4.99 µM (active). Still for that read-out and setting: for `CC(C)CN(C)c1ccc(/C=C2\C=Cc3ccccc32)cc1` the value was 14.1 µM (active); for `Clc1ccc(-c2cnnc(-c3ccccn3)n2)cc1`, 14.1 µM (active).

With `O=C(CSc1nnc(-c2ccc(O)cc2)o1)Nc1ccccc1`, the Potency was 5 µM (active). Consider `CCn1c(C)cc(C(=O)COC(=O)c2cccnc2SC)c1C`, for which the Potency was 9.96 µM (active). Regarding `CC(=NNC(=O)c1cccs1)c1ccc2c(c1)OCCO2`, the Potency was 14.1 µM (active). With `COc1ccc(S(=O)(=O)Nc2cccc3cccnc23)c([N+](=O)[O-])c1`, the “activation” value was -14.5% (inactive).

As for `CN(Cc1ccco1)c1ncnc2ccc(-c3cccc(Cl)c3)cc12`, the “activation” value was -10.7% (inactive). `COc1cc(OC)cc(-c2cc3cc4c(cc3cn2)OCO4)c1`: the Potency is 5.6 µM (active). For the molecule `COc1ccc2c(C)cc(SCC(=O)N3CCOCC3)nc2c1`, the “activation” value is -2.8% (inactive).
